An excerpt weighted towards active compounds, which were near 19% of everything screened.
Shiga inhibitor – Shiga toxin inhibition. Vero cells, Shiga toxin protein synthesis inhibition reporter. inhibition, % at 38.7 µM. actives 9.2% (n = 290,000); in the data active = inhibition mostly above about 28%, no sharp cut-off; inactive = mostly below about 43%; also: 0% is about no effect
Pf growth 48h – P. falciparum growth inhibition at 48 hours (one generation) | P. falciparum luciferase growth in erythrocytes, 48 h | Potency, µM (doses to about 28.7 µM), inactives show at the top dose activity change, negative = inhibition, actives largely listed as inhibitors | actives 5.9% (n = 310,000) | AID 504832; also: potency is read from the fitted curve at half-maximal effect; % is scaled to controls: 0 for no effect and ±100 for the full control effect
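Cell-based growth assay: transgenic P. falciparum expressing firefly luciferase, cultured in red cells within RPMI 1640 containing 0.5% w/v Albumax, 24 mM bicarbonate and gentamycin. A drop in luciferase activity indicates inhibition.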
LASV entry inh – blocks Lassa virus binding to or entry into cells. Lassa virus pseudotype entry inhibition, cell reporter. Potency, µM (highest dose often 37.9 µM), without a hit: top-dose activity change, negative = inhibition, usual class: inhibitors. actives 1.2% (n = 300,000); calls by dose curve; tested in HEK293 cells; also: potency is read from the fitted curve at half-maximal effect; % is scaled to controls: 0 for no effect and ±100 for the full control effect; nearly all actives have a fitted effect of over 50% in size
Pf growth 96h – P. falciparum growth inhibition at 96 hour, primary screen for plastid delayed-death inhibitors. P. falciparum luciferase reporter growth, 96 h. AID 504834. Potency, µM (highest dose often 28.7 µM), for the others: at the highest dose activity change, negative = inhibition, actives largely listed as inhibitors. actives 6.9% (n = 320,000); also: potency is read from the fitted curve at half-maximal effect; % is scaled to controls: 0 for no effect and ±100 for the full control effect
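Two-generation exposure (96 h) targets delayed-death phenotype. Reporter parasites carrying integrated firefly luciferase, in red cells at 2% hematocrit and 0.05% parasitemia final, kept at 37 C, 5% CO2; luminescence loss indicates inhibition.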
Cycloheximide cs – counter-screen for Shiga toxin inhibitors: cycloheximide protein synthesis inhibition | cell reporter, cycloheximide protein synthesis inhibition counterscreen | max response, % | actives 12% (n = 300,000) | AID 2314; in the data active = max response mostly above about 13%, no sharp cut-off; inactive = mostly below about 14%; also: read at 38.3 µM for the half of the compounds with a filed dose; 0% is about no effect
Marburg entry inh – inhibitors of Marburg virus binding or cell entry; Marburg virus pseudotyped entry inhibition, cell reporter; Potency, µM (top dose mostly 37.8 µM), for inactives: at the highest dose activity change, negative = inhibition, most hits filed as inhibitors; actives 1.8% (n = 300,000); AID 540276; calls by dose curve; tested in HEK293 cells; also: potency is read from the fitted curve at half-maximal effect; % is scaled to controls: 0 for no effect and ±100 for the full control effect
* = called active by the depositor; ? = inconclusive; nt = not tested or not shown; + = active, no number; [ ] = another dose, or the depositor's remark. Unless noted, calls follow the shape of the dose curve; as a rule, active = well fitted inhibition curve with a large enough effect; inconclusive = small, poorly fitted or top-dose-only effect, or another doubt; inactive = no such curve, though single readings can be large or run the other way.

SMILES	Shiga inhibitor	Pf growth 48h	LASV entry inh	Pf growth 96h	Cycloheximide cs	Marburg entry inh
Cc1cc(C)c2nc(NNC(=O)c3cc(=O)c4ccccc4o3)sc2c1	27.9	?	nt	?	19.3*	nt
Cc1ccc(C(=O)COC(=O)c2ccc(Cl)c(N)c2)s1	nt	59.9%	-1.6%	27.8%	nt	-6.6%
CCOC(=O)Nc1n[nH]c(NC(=O)OCC)c1[N+](=O)[O-]	-5.0	2.6%	?	?	7.4	-5.9%[46.1 µM]
O=C(NNC(=O)c1cccnc1)Nc1ccc(Cl)c(Cl)c1	-4.0	3.8%	?	2.2%	-2.2	10.9%
CCc1cc(=O)oc2c(CNCc3ccc(OC)cc3OC)c(O)c(Cl)cc12	-8.1	?	?	?	-0.8	-3.0%
COc1ccc(/C=C/C(=O)NC(=S)Nc2ccc(S(N)(=O)=O)cc2)cc1OC	nt	23.4%	?	-4.6%	-1.9	-23.7%
Cn1cc(Br)c(C(=O)N/N=C/c2cccc(OC3CSC3)c2)n1	+	33.8%	5.8%	-3.2%	56.6*	-11.0%
COc1ccc(CCn2c(=N)c(C(=O)NC3CCCCC3)cc3c(=O)n4ccccc4nc32)cc1	23.4	0.928µM*	nt	?	-3.9	nt
COc1ccc(OCC(=O)Nc2ccc3c(c2)nc(CCN2CCCCC2)n3C)cc1	-4.1	?	nt	-27.7%	-2.2	nt
CC1OC2(OC1C)C(=O)Nc1ccccc12 (stereo unspecified)	-5.2	nt	-9.9%	58.8%	3.3	4.1%[46.1 µM]
CCCCN1C(=O)C(=O)N(CC(=O)c2cc(C)n(-c3cc(C)on3)c2C)C1=O	nt	10.4µM*	nt	?	nt	nt
CC1CCCN(C(=O)CSc2nc3ccccc3o2)C1 (stereo unspecified)	60.6*	56.2%	0.5%	?	21.0	19.8%
O=C(COc1ccc(Cl)cc1)NNC(=O)c1ccccn1	-5.4	5.22µM*	-22.8%	?	1.3	-25.2%
COc1ccccc1NS(=O)(=O)c1cc(NC(=O)c2[nH]c(C)c(C(C)=O)c2C)ccc1N1CCOCC1	-7.6	7.38µM*	nt	?	-4.9	nt
CCN(C(=O)c1cccnc1SC)C12CC3CC(CC(C3)C1)C2	13.2	4.6%	-18.2%	-15.8%	-5.4	?
COc1cc(CNC(C)(C)CO)cc(Br)c1OCc1ccccc1	-6.3	?	?	?	5.8	?
Cc1cc(NC(=O)c2cc(-c3ccc(C)c(C)c3)nc3ccccc23)no1	20.1*	0.828µM*	-2.7%	0.738µM*	2.6	-4.1%
O=C(CCl)Nc1cn(-c2ccccc2)nc1-c1ccc(F)cc1	18.5	-29.8%	11.2µM*	?	24.2*	?
Cc1ccc(S(=O)(=O)NC(C(=O)N2CCOCCOCCOCCOCC2)C(C)C)cc1 (stereo unspecified)	-4.8	-1.2%	-3.2%[46.1 µM]	41.9%	-4.5	-2.3%[46.1 µM]
CC(C)(C)c1ccc(C(=O)N2CCCN(C(=O)c3ccc(C(C)(C)C)cc3)CC2)cc1	-3.3	31.1%	1.4%	157.5%	-2.5	7.0%
Cc1cccc(NC(=O)Cc2nc(-c3c[nH]c(C(=O)N4CCCC4)c3)cs2)c1	nt	11.7µM*	?	?	nt	?
O=C(CCC(=O)c1cccs1)NC(c1ccccc1)c1ccccc1	15.5	-16.4%	2.9%	99.7%	12.6	-19.7%
O=C(O)CCCCCN1C(=O)C2CCCCC2C1=O (stereo unspecified)	-3.5	3.7%	?	9.28µM*	-2.4	5.0%
COc1cc2c(cc1OC)CN(CCC(=O)c1ccc(Br)cc1)CC2	-16.4	-7.0%	-24.5%	1.9%	6.2	?
O=C1CN(C(=O)COC(=O)C2=COCCO2)c2ccccc2N1	-23.8	7.0%	-0.9%	0.0%	-4.3	-29.4%
SMILES	Shiga inhibitor	Pf growth 48h	LASV entry inh	Pf growth 96h	Cycloheximide cs	Marburg entry inh
C/C(=N\N1CCN(c2ccccc2)CC1)c1ccc(O)cc1	45.4*	-16.4%	nt	16.6%	24.4*	nt
O=C(/C=C/Nc1ccccc1)c1ccccc1	29.4	nt	?	7.38µM*	26.9*	?
CCOc1ccc(S(=O)(=O)NCCSCc2ccco2)cc1	-1.6	16.3%	-26.6%	nt	7.1	21.9%
CCOC(=O)c1c(C)[nH]c(C(=O)N/N=C\c2ccccc2O)c1C	35.1*	?	8.91µM*	?	29.4*	?
C[N+]1(CCCCSc2ccc(O)cc2)CCCCC1	-14.0	9.28µM*	-0.6%	-11.9%	7.9	0.5%
COc1ccc2c(Sc3ccc(Cl)cc3)c(C(=O)N3CCC(C)CC3)[nH]c2c1	nt	nt	-28.4%[46.1 µM]	nt	nt	22.4%[46.1 µM]
CC(C)OC(=O)c1c(NC(=O)c2cccs2)sc2c1CCCC2	36.4	21.4%	-5.6%	-12.2%	5.0	-7.4%
COc1ccc(C2=NOC(C(=O)NCc3cccs3)C2)cc1 (stereo unspecified)	32.5	nt	?	nt	18.0*	-14.2%
Cc1ccc(C(C)C)c(OCC(=O)NN=C2CCCC2)c1	-6.8	-20.1%	nt	-19.7%	1.3	nt
COc1ccccc1N=C1SC(C(=O)Nc2ccc(F)cc2)CC(=O)N1C (stereo unspecified)	-0.2	10.4µM*	3.9%	?	-3.4	?
O=C(COc1ccc(CO)cc1Cl)Nc1ccc(F)cc1	58.2*	nt	?	25.0%	48.2*	6.51µM*
Oc1[nH]c2ccc(Br)cc2c1N=NC(=S)NCC1CCCO1 (stereo unspecified)	-6.0	5.86µM*	?	?	-2.3	5.3%[46.1 µM]
CCOc1cc(C2C(C(=O)O)c3cc(OCC)c(OCC)cc3C(=O)N2C)ccc1O (stereo unspecified)	17.1	-6.8%	-4.7%	11.7µM*	-3.2	-3.2%[46.1 µM]
CCOC(=O)N1CCN(CCC(=O)c2ccc(Br)cc2)CC1	32.7	6.5%	?	?	9.2	-5.4%
O=C(Nc1ccc(S(=O)(=O)NCc2ccco2)cc1)c1ccc(F)cc1	46.0*	?	?	-12.6%	28.0*	8.0%[46.1 µM]
COc1cccc(-c2cc(C(=O)N3CCCCC3C)no2)c1 (stereo unspecified)	104.8*	119.5%	nt	?	28.0*	0.8%
O=C(NCCO)c1ccc(Oc2ccc(C(F)(F)F)cc2[N+](=O)[O-])cc1	24.2	6.1%	16.3%	-28.4%	-4.3	-17.7%[46.1 µM]
COC(=O)C(NC(=O)CC(C)C)(Nc1nc2c(s1)CCCC2)C(F)(F)F (stereo unspecified)	nt	nt	19.3%[46.1 µM]	nt	nt	?
NS(=O)(=O)c1cccc(NC(=O)COC(=O)CCSc2ccccc2)c1	17.1	6.4%	0.8%	-2.9%	-2.8	-1.5%
COCCN1Cc2cc3cc(C)ccc3nc2SC1=Nc1ccc(OC)cc1	64.3*	?	?	-21.8%	14.9*	?
CCNC(=O)CN(C1CCCCC1)S(C)(=O)=O	19.7	-6.2%	-10.9%	16.2%	-1.8	?
CC[C@H](C)C(=O)O[C@H]1C[C@@H](C)C=C2C=C[C@H](C)[C@H](CC[C@@H]3C[C@@H](O)CC(=O)O3)[C@H]21	12.8	?	-3.7%	?	-0.8	-19.3%
c1coc(-c2nc(-c3ccncc3)no2)c1	71.2*	137.0%	?	?	48.8*	6.5%
COc1ccc(C(=O)CCC(=O)N2CCN(c3ccc(C)cc3)C(C)C2)cc1 (stereo unspecified)	-8.3	-15.6%	nt	9.28µM*	-2.8	nt
Cc1c(/C=N/NC(=O)CNc2ccccc2)c2ccccn2c1C(=O)c1ccncc1	-2.9	?	0.1%	?	-1.9	8.8%

Screening results as filed in PubChem BioAssay.
